DT40 TDP1 no CPT: qHTS for Inhibitors of human tyrosyl-DNA phosphodiesterase 1 (TDP1): qHTS in cells in absence of CPT; Potency, µM (doses to about 46.2 µM), inactives show at the top dose activity change, negative = growth inhibition, usual class: inhibitors; DT40 Tdp1-/- hTDP1 cells, no CPT, ATP luminescence, 48 h; 420,000 compounds, 15% hits; further: potency means the concentration at half of the fitted maximal effect; on the % scale 0 is the no-effect control and ±100 the full control effect; nearly all actives have a fitted effect of over 55% in size
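Luminescent ATP content (CellTiter-Glo) served as the growth readout. Knockout chicken DT40 cells expressing human TDP1 were exposed to compounds without camptothecin for a minimum 48 hr at 37 °C.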
D3 antag: D3 dopamine receptor (human) antagonism; 360,000 compounds, 2.5% hits; D3R cells, DiscoveRx beta-arrestin luminescence, antagonist mode; hits give low values; AID 652054; P35462; max response, negative = inhibition, %; in the data active means max response below about -50%; inconclusive means no clear call, values can overlap the other calls; further: on the % scale 0 is the no-effect control and ±100 the full control effect
Target sequence (P35462 whole entry, looked up): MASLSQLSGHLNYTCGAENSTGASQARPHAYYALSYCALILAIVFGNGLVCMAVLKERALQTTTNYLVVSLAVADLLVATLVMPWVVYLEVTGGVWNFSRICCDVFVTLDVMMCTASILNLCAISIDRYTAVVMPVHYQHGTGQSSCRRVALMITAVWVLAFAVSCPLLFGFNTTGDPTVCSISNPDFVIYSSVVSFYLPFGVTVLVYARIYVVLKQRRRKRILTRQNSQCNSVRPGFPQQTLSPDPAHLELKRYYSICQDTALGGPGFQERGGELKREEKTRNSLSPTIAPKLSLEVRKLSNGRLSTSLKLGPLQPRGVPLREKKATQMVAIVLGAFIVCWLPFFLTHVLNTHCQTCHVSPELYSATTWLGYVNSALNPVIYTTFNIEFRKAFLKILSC
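Cells expressing the human receptor were seeded at 1500 cells/well, incubated overnight at 37 degrees C in 5% CO2, then exposed to library compounds with dopamine controls for 90 minutes at 37 degrees C before luminescent detection.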
TDP1 cell CPT: DT40-hTDP1 cell growth loss with CPT; chicken DT40 Tdp1-/-;hTDP1 cells + 20 nM CPT, ATP luminescence, 48 h; AID 686979; Potency, µM (doses to about 46.2 µM), inactives show at the top dose activity change, negative = growth inhibition, usual class: inhibitors; 420,000 compounds, 12% hits; further: potency means the concentration at half of the fitted maximal effect; on the % scale 0 is the no-effect control and ±100 the full control effect; nearly all actives have a fitted effect of over 55% in size
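Chicken DT40 Tdp1-/- cells stably complemented with human TDP1 were seeded at 400 cells/well in medium containing 20 nM camptothecin, exposed to pin-transferred compounds, and grown at 37 °C for at least 48 hr. Viability was read as ATP luminescence.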
IL-1B inflam inh: inhibitors of inflammasome signaling (IL-1 beta secretion) | THP-1 LPS/ATP IL-1B secretion, AlphaLISA, 16 h; hits give low values | activity change, % at 57.5 µM | AID 743279 | 360,000 compounds, 4.7% hits; in the data active means activity change below about -50%; inconclusive means mostly about -30% to -49%; further: on the % scale 0 is the no-effect control and ±100 the full control effect
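THP-1 cells pretreated 1 hr with compounds (up to 57.5 uM final), then stimulated with LPS (250 ng/mL final) plus ATP (1.25 mM final); secreted IL-1B measured by AlphaLISA after 16 hr, decreased signal indicating inhibition.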
ClpP mod: qHTS Assay for Activators of ClpP; ATP-dependent Clp protease proteolytic subunit (Bacillus subtilis (strain 168)), P80244; purified B. subtilis ClpP, FRET peptide cleavage, 20 min; Potency, µM (titrated, usually from 57.5 µM), for inactives: at the highest dose activity change, negative = active; 340,000 compounds, 1.9% hits; active means well fitted falling curve with a large enough effect; inconclusive means small, poorly fitted or top-dose-only effect; inactive means no such curve, though single readings can be large or run the other way; further: potency means the concentration at half of the fitted maximal effect; the source files actives as falling curves though it sought activators and does not explain the sign; nearly all actives have a fitted effect of over 65% in size
Target sequence (P80244 whole entry, looked up): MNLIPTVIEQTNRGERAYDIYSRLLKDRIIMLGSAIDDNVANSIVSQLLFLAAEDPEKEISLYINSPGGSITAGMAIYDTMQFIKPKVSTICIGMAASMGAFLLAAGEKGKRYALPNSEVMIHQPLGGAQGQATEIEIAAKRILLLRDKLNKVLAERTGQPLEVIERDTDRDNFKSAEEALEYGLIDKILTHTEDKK
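ClpP 10 microg/mL final, pH 8 Tris/KCl buffer with BSA, glycerol, Tween-20; compound pinned in; FRET-FV substrate; RT 20 min; Ex320/Em430; ΔFRET vs ADEP 5.8 microM, DMSO, no enzyme.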
DRD3 agonist: agonists of human D3 dopamine receptor; P35462; D3R DiscoveRx beta-arrestin cells, luminescence, 90 min; max activation, %; 410,000 compounds, 0.58% hits; AID 652048; in the data active means max activation above about 30%; further: 0% is about no effect
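Agonist-mode cell screen: cells plated at 1500/well and incubated overnight at 37 °C, then exposed to library compounds for 90 min at 37 °C. Detection reagent was added for 30–60 min at room temperature, and luminescence was read.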
* marks the source's active call; other numbers are inactive results; ? = inconclusive; / = no result shown; [ ] = remark or other dose. Sampled rows, rich in hits. Any-hit rate of the full collection: about 21%. Unless noted, the call rests on the fitted dose curve; in most records, active means well fitted inhibition curve with a large enough effect; inconclusive means small, poorly fitted or top-dose-only effect; inactive means flat fitted curve, though single readings scatter.

SMILES	DT40 TDP1 no CPT	D3 antag	TDP1 cell CPT	IL-1B inflam inh	ClpP mod	DRD3 agonist
CC1CN(C(=O)c2cccc(C(=O)N3CC(C)OC(C)C3)c2)CC(C)O1 (configuration not stated)	0%	9	-19%	10	-1%	1
CCOC(=O)c1sc(C)c2c1NC(C)(c1cccs1)NC2=O (configuration not stated)	?	31	?	-2	28µM*	11
Cc1cc2nc(-c3ccco3)c(Cc3cccc(Cl)c3)n2c(C)c1Br	?	?	?	-13	1%	-7
Cc1cc(C)c(S(=O)(=O)N2CCN(Cc3nc4ccc(C)cc4o3)CC2)c(C)c1	?	/	?	/	1%	-3
Cc1[nH][nH]c(=O)c1C(c1ccc(Br)cc1)c1c(C)[nH][nH]c1=O	-14%	-16	0%	-12	/	1
Cc1ccc(C)c(N(C)C(=O)c2coc(=O)c3ccccc23)c1	23µM*	-9	?	1	-1%	0
CCCCSc1nc(C)cc(SCC(=O)N/N=C/c2cccc(OC)c2O)n1	1.3µM*	116	1.5µM*	136	-4%	11
O=C(CSc1ccc(F)cc1)NCC1(N2CCOCC2)CCCCC1	?	11	-5%	-10	0%	-1
Cc1c(NC(=O)c2ccc(S(=O)(=O)N(C)C)cc2)cccc1-n1cnnn1	?	11	-29%	-3	-1%	1
COc1ccc(-c2cc(-c3ccc(Cl)cc3)n[nH]2)c(O)c1	?	10	?	?	0%	-1
Cc1nc(C(=O)N2CCc3c([nH]c4ccccc34)C2c2ccccn2)cs1 (configuration not stated)	-10%	3	7%	-4	/	-4
COC(=O)c1ccc2nc(-c3ccco3)c(Cc3ccccc3C(F)(F)F)n2c1	?	2	?	18	?	-9
CC(=O)Nc1ccc(C2=CC(=O)CC(C)(C)C2)cc1	-26%	?	?	-15	-26%	-11
CCC(CC)C(=O)Nc1cccc(C(=O)Nc2nccs2)c1	23µM*	32	?	20	-1%	1
COc1ccc(-c2csc(Nc3ccc(S(=O)(=O)Nc4cc(OC)nc(OC)n4)cc3)n2)cc1	-3%	0	1%	-75*	-14%	-3
Cc1ccc(OCCn2cc(/C=C(\C#N)C(=O)NCC3CCCO3)c3ccccc32)cc1 (configuration not stated)	10µM*	-17	13µM*	-13	-6%	-3
CCc1ccc(CN2CCC(Oc3cc(C(=O)NC4CC4)ccc3OC)CC2)cc1	15µM*	-16	-32%	-4	-3%	-3
O=C(NCC1Cc2cccc(-c3cccnc3)c2O1)c1ccc2cc[nH]c2c1 (configuration not stated)	26µM*	/	2.9µM*	/	/	/
Cc1ccc(OC(C)C(=O)N(C)c2ccccc2)c([N+](=O)[O-])n1 (configuration not stated)	11%	22	15%	42	3%	2
Cc1ccc(-n2c(C)n[nH]c2=S)cc1	-14%	-2	3%	15	1%	2
COc1ccc(OC)c(NC(=O)c2cc(-c3ccc(F)cc3OC(C)C)n[nH]2)c1	21µM*	48	16µM*	-17	5%	6
NC(Cc1ccc(C(F)(F)F)cc1)c1csc(Nc2nccc(C(F)(F)F)n2)n1 (configuration not stated)	?	31	?	-29	-2%	2
CN1CC(=O)N(CC(=O)Nc2ccc(Cl)c(C(F)(F)F)c2)c2ccccc2C1=O	?	/	?	/	-1%	10
COc1ccccc1N1CCN(C2CC(=O)N(c3cccc(Cl)c3)C2=O)CC1 (configuration not stated)	6%	-14	-5%	56	1%	-15
COc1ccc(NC(=O)c2cccn2-c2nnc(N3CCCCC3)s2)c(OC)c1	?	/	?	/	1%	-2
SMILES	DT40 TDP1 no CPT	D3 antag	TDP1 cell CPT	IL-1B inflam inh	ClpP mod	DRD3 agonist
CSc1ncccc1C(=O)OCC(=O)N(C)c1c(N)n(Cc2ccccc2)c(=O)[nH]c1=O	0%	0	-6%	9	0%	-6
CC(C)(C)N(Cc1ccccc1)C(=O)COC(=O)C1CCN(c2ccc(C(F)(F)F)cn2)CC1	15µM*	-15	?	2	?	1
COc1ccc(CC(=O)Nc2ccncc2Cl)cc1	1.8µM*	12	4.6µM*	-9	0%	6
COc1ccc(CNC(=O)C[C@H]2C(=O)N(Cc3ccccc3)C[C@@H]2Cc2ccccc2)cc1	18µM*	0	?	-16	1%	0
COc1cccc(CNC(=O)c2ccc(Cl)c(S(=O)(=O)N3CCOCC3)c2)c1	4.1µM*	1	-12%	-8	-3%	2
O=C(NCCCN1CCCC1)c1ccc2c(c1)N(Cc1cccc(Cl)c1)C(=O)c1ccccc1S2(=O)=O	?	8	?	-10	-1%	-1
CCOc1ccc(N2C(=O)CC(N(CCc3ccc(OC)cc3)C(=O)/C=C/C(=O)O)C2=O)cc1 (configuration not stated)	23%	-18	-21%	-8	/	17
COCCNC(=O)C(=O)NNC(=O)CCc1ccccc1	3%	4	-17%	6	3%	8
CC(C)C[C@@H](CN1CCCC1CN1C(=S)NC[C@@H]1Cc1ccc(O)cc1)N1C[C@H](Cc2ccccc2)N(CC2CCCCCC2)C1=S (some centres not stated)	23µM*	1	?	1	-3%	22
Cc1ccc(Cn2cc(S(=O)(=O)c3ccccc3)c(=O)c3cc(F)c(N4CCOCC4)cc32)cc1	?	/	?	/	?	-4
CCS(=O)(=O)N1CCc2cc(C(=O)NCCc3ccc(OC)cc3)ccc21	?	/	?	/	-2%	-13
COCCn1c(N)c(Sc2ccc(Cl)cc2)c(=O)[nH]c1=O	-8%	5	-19%	-4	/	-4
COc1ccc([C@H]2C[C@H](n3cc(C4CC4)nn3)[C@@H](O)CN2CC2CCCCC2)cc1	16µM*	-10	?	-5	-2%	-4
COc1ccc(Cl)cc1NC(=O)CN1C(=O)CSc2ccc(S(=O)(=O)N3CCCC3)cc21	23µM*	/	16µM*	/	-3%	-22
Cc1cc(NCc2ccccc2Cl)n2cnnc2n1	9.2µM*	/	12µM*	/	0%	3
COc1ccc(CNC(=O)c2cccc3c(-c4cnn(C)c4)coc23)cc1OC	?	87	?	?	-6%	-8

Source: PubChem (National Center for Advancing Translational Sciences (NCATS))
